MARV entry inh: inhibitors of Marburg virus binding or cell entry; Marburg virus pseudotyped entry inhibition, cell reporter; Potency, µM (highest dose often 37.8 µM), inactives show top-dose activity change, negative = inhibition, usual class: inhibitors; 300,000 tested, 1.8% active; AID 540276; calls by dose curve; tested in HEK293 cells; also: potency is read from the fitted curve at half-maximal effect
HCV inhibitor: HCV inhibition; Huh7.5.1 HCVcc-Cre infection, luciferase reporter, 44 h; Potency, µM (top dose mostly 41.8 µM), for the others: top-dose activity change, negative = inhibition, most hits filed as inhibitors; 340,000 tested, 3.4% active; active = well fitted inhibition curve with a large enough effect; inconclusive = small, poorly fitted or top-dose-only effect, or another doubt; inactive = no such curve, though single readings can be large or run the other way; also: potency is read from the fitted curve at half-maximal effect
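HCVcc-Cre virus at an moi near 0.5 was added right after compound to cells cultured 4 h from seeding (1,000 cells/well). Luciferase activity was determined 44 h later, 15 min after substrate addition at RT.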
Lassa entry inh: blocks Lassa virus binding to or entry into cells; Lassa virus pseudotype entry inhibition, cell reporter; Potency, µM (highest dose often 37.9 µM), without a hit: at the top dose activity change, negative = inhibition, hits mostly inhibitors; 300,000 tested, 1.2% active; calls by dose curve; tested in HEK293 cells; also: potency is read from the fitted curve at half-maximal effect; nearly all actives have a fitted effect of over 50% in size
HCMV inh: blocks human cytomegalovirus replication. activity change, negative = inhibition, % at 57.5 µM. 410,000 tested, 4.5% active. HFF cells, HCMV-luciferase reporter, 72 h; stronger effect = lower value; in the data active = activity change below about -60%; inconclusive = no clear call, values can overlap the other calls; inactive = above about -39%
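Steps: HFFs plated, 16 h 37C; compounds added; HCMV-luciferase added to MOI 1 PFU/cell; 72 h 37C; OneGlo reagent, 5 min room temperature; luminescence read, normalized to controls.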
FMDV inh: antivirals against foot and mouth disease virus | Potency, µM (highest dose often 57.9 µM), without a hit: top-dose activity change, negative = inhibition, hits mostly inhibitors | FMDV antiviral cell-based qHTS | 410,000 tested, 1.2% active; calls by dose curve; tested in HEK293T cells; also: read-out not given here; potency is read from the fitted curve at half-maximal effect; nearly all actives have a fitted effect of over 45% in size
Starred values were filed as active, the others as inactive; [ ] = another dose, or the depositor's remark. This is a sample that favours compounds with a hit; in the whole collection about 7.9% have one here. % is scaled to controls: 0 for no effect and ±100 for the full control effect.

Screening Cc1ccc(C)c(N2C(=O)N(Cc3ccccc3C)c3ccccc3S2(=O)=O)c1 returned Lassa entry inh -6.3%[46.1 µM], HCMV inh -31.9 and FMDV inh inconclusive.
Screening COc1ccc(CNc2ncncc2-c2ccc(C(=O)N(C)C)cc2)c(OC)c1 returned FMDV inh 19.3%.
c1ccc(Oc2nc3ccccc3n3cccc23)cc1 was read as MARV entry inh 0.2%, HCV inhibitor 10µM*, Lassa entry inh -2.6%, HCMV inh -10.1 and FMDV inh -20.2%.
For Cc1cc(C(=O)CSc2nc(N)cc(=O)[nH]2)c(C)n1-c1ccc(OC(F)F)cc1 the results were MARV entry inh inconclusive, HCV inhibitor inconclusive, Lassa entry inh inconclusive, HCMV inh -106.3* and FMDV inh 3.55µM*.
`NC1=NC[C@H](Cc2ccc(O)cc2)N1CCc1cc(C(F)(F)F)cc(C(F)(F)F)c1` gave HCV inhibitor 18.4%, HCMV inh -25.9 and FMDV inh -14.3%.
For COC1=C(Br)C(=O)c2nc(C)ccc2C1=O the results were HCMV inh 11.7 and FMDV inh 39.8µM*.
Screening COc1cccc2c(C)cc3nnc(SCC(=O)Nc4ccc(C)cc4)n3c12 returned MARV entry inh -8.9%[46.1 µM], Lassa entry inh -20.9%[46.1 µM], HCMV inh -35.3 and FMDV inh 1.4%.
CCCc1nc2oc3c(NCCOCCO)ncnc3c2c2c1COC(C)(C)C2 was read as MARV entry inh -19.9%, HCV inhibitor -13.3%, Lassa entry inh -2.8%, HCMV inh -101.7* and FMDV inh inconclusive.
`O=C(COc1ccc2c(-c3ccccc3)cc(=O)oc2c1)Nc1ccc(CCO)cc1` gave HCV inhibitor 7.08µM*, HCMV inh -67.7* and FMDV inh inconclusive.
COc1ccc(CCNC(=O)C(=O)Nc2ccc(C)cc2)cc1OC was read as Lassa entry inh inconclusive, HCMV inh -4.0 and FMDV inh -23.8%.
COc1cccc(OC)c1C(=O)Nc1ccc2c(c1)OCCO2 was read as MARV entry inh 2.0%, HCV inhibitor 11.7%, Lassa entry inh -7.5%, HCMV inh -79.1* and FMDV inh -3.0%.
`COc1cc2c(cc1[N+](=O)[O-])-c1ccc([N+](=O)[O-])cc1C2=NNC(N)=S` gave FMDV inh 0.0%.
CC(C)(C)OC(=O)N1CCC(c2c(C(=O)NCc3ccc(F)cc3)cnn2-c2ccc(F)cc2)CC1 was read as Lassa entry inh inconclusive, HCMV inh 6.5 and FMDV inh -18.9%.
COc1ccccc1CNC(=O)COc1cc2c(c3oc(=O)cc(C)c13)CCC(C)(C)O2 was read as HCV inhibitor 3.55µM*, HCMV inh -35.4 and FMDV inh inconclusive.
Screening Cc1cc(OCC(=O)Nc2nnc(C3CC3)s2)ccc1C(C)C returned HCV inhibitor 0.9%, HCMV inh -15.3 and FMDV inh -19.8%.
For CCCn1c2ccccc2c2cnn(CC(=O)NCc3cc(OC)ccc3OC)c(=O)c21 the results were Lassa entry inh -13.6%[46.1 µM], HCMV inh -4.5 and FMDV inh -13.6%.
For COc1cccc(-n2c(C)nc3c(cnn3-c3ccc(C)cc3)c2=O)c1 the results were MARV entry inh inconclusive, HCV inhibitor inconclusive, Lassa entry inh -13.5%, HCMV inh inconclusive and FMDV inh -24.7%.
Screening C/C(=N\Nc1nc(-c2ccccn2)nc2ccccc12)c1ccc(F)cc1 returned HCV inhibitor 4.47µM* and FMDV inh -8.2%.
Screening CC(=O)c1ccc(N2CCN(C(=O)c3ccc(-c4ccccc4)cc3)CC2)cc1 returned MARV entry inh -22.2%[46.1 µM], HCV inhibitor 3.8%, Lassa entry inh inconclusive, HCMV inh -65.8* and FMDV inh -8.5%.
`Cc1c(Cl)cccc1NS(=O)(=O)c1ccc(NS(=O)(=O)c2ccc3c(c2)OCCO3)cc1` gave MARV entry inh 0.8%[46.1 µM], Lassa entry inh -10.6%[46.1 µM], HCMV inh -105.5* and FMDV inh 3.4%.
COc1ccc(CCNC(=O)c2cc(C3CC3)nc3c2cnn3C(C)C)cc1OC was read as HCV inhibitor inconclusive, HCMV inh 0.0 and FMDV inh inconclusive.

Screening data deposited in PubChem by National Center for Advancing Translational Sciences (NCATS).
